{
  "source": "PubChem BioAssay (EPA / NIEHS)",
  "note": "Active and inactive are the calls of the source. How the source made its calls: active means hit-call score of the fitted dose curve at least 0.9, where 1 is the maximum; inactive means score below 0.9.",
  "data": [
    {"assay": "ATG_M_61_CIS: Attagene CIS-FACTORIAL HepG2 Assay for M61 Transcription Factor (Internal Marker) (AID 2282937)", "conditions": "HepG2 Attagene CIS-FACTORIAL M61 internal marker reporter; actives raise or lower the signal", "how_it_was_run": "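Readout: fluorescent reporter mRNA fragments resolved by capillary electrophoresis after RT-PCR. Transiently transfected human HepG2 cells carried MRTU constructs reporting endogenous TF activity; 24 h chemical exposure; gain or loss of signal fitted relative to DMSO.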", "values": [
      {"smiles": "CC1(C)S[C@@H]2[C@H](NC(=O)[C@H](N)c3ccccc3)C(=O)N2[C@H]1C(=O)O", "outcome": "inactive"},
      {"smiles": "CCC(C)(CCC(C)C)C(=O)O", "note": "(configuration not stated)", "outcome": "inactive"},
      {"smiles": "Cc1cc(C)c(S(=O)(=O)O)cc1N=Nc1cc(S(=O)(=O)O)c2ccccc2c1O", "outcome": "inactive"},
      {"smiles": "Clc1ccccn1", "outcome": "inactive"},
      {"smiles": "c1cc(N(CC2CO2)CC2CO2)ccc1Cc1ccc(N(CC2CO2)CC2CO2)cc1", "note": "(configuration not stated)", "outcome": "inactive"},
      {"smiles": "CCCCCCOC(=O)CCCCCCCC(=O)OCCCCCC", "outcome": "inactive"},
      {"smiles": "CC1=NN(c2cc(Cl)c(S(=O)(=O)O)cc2Cl)C(=O)C1N=Nc1ccc(S(=O)(=O)O)cc1", "note": "(configuration not stated)", "outcome": "inactive"},
      {"smiles": "O=C(O)Cc1c[nH]c2ccccc12", "outcome": "inactive"},
      {"smiles": "CCCCCCCCCCC1CO1", "note": "(configuration not stated)", "outcome": "inactive"},
      {"smiles": "NCc1ccccc1", "outcome": "inactive"},
      {"smiles": "O=[N+]([O-])c1ccc2nc[nH]c2c1", "outcome": "inactive"},
      {"smiles": "CC(C)CC(=O)O", "outcome": "inactive"},
      {"smiles": "C[Si](C)(C)O[Si](C)(C)O[Si](C)(C)C", "outcome": "inactive"},
      {"smiles": "Cc1cc(O)cc(C)c1Cl", "outcome": "inactive"},
      {"smiles": "CC(C)n1c(/C=C/[C@@H](O)C[C@@H](O)CC(=O)O)c(-c2ccc(F)cc2)c2ccccc21", "outcome": "inactive"},
      {"smiles": "CC(O)(P(=O)(O)O)P(=O)(O)O", "outcome": "inactive"},
      {"smiles": "Cc1cccnc1", "outcome": "inactive"},
      {"smiles": "Cc1ccccc1S(N)(=O)=O", "outcome": "inactive"},
      {"smiles": "C=C(C)C(=O)OCC1CCCO1", "note": "(configuration not stated)", "outcome": "inactive"},
      {"smiles": "OCCOCCOCCOCCOCCO", "outcome": "inactive"},
      {"smiles": "C1=CCC=C1", "outcome": "inactive"},
      {"smiles": "CN(C)CCC(c1ccc(Cl)cc1)c1ccccn1", "note": "(configuration not stated)", "outcome": "inactive"},
      {"smiles": "CN(C)CCCN1c2ccccc2CCc2ccc(Cl)cc21", "outcome": "inactive"},
      {"smiles": "CC/C=C\\CC1=C(C)CCC1=O", "outcome": "inactive"},
      {"smiles": "C[C@H]1C[C@H]2[C@@H]3CCC4=CC(=O)C=C[C@]4(C)[C@@]3(F)[C@@H](O)C[C@]2(C)[C@@]1(O)C(=O)CO", "outcome": "inactive"},
      {"smiles": "COC(OC)C(C)c1ccccc1", "note": "(configuration not stated)", "outcome": "inactive"},
      {"smiles": "F[B-](F)(F)F", "outcome": "inactive"},
      {"smiles": "COCCCN", "outcome": "inactive"},
      {"smiles": "CC1=CCCC(C)(C)C12CCC(C)O2", "note": "(configuration not stated)", "outcome": "inactive"},
      {"smiles": "OCCN(CCO)c1cccc(Cl)c1", "outcome": "inactive"},
      {"smiles": "O=C(O)c1nc(Cl)c(Cl)c(Cl)c1Cl", "outcome": "inactive"},
      {"smiles": "CC=CC(=O)O", "outcome": "inactive"}
    ]},
    {"assay": "ATG_EGR_CIS: Attagene CIS-FACTORIAL HepG2 Assay for human Early Growth Response 1 (EGR1) (AID 2282938)", "conditions": "HepG2 Attagene CIS-FACTORIAL EGR reporter mRNA; actives raise or lower the signal", "how_it_was_run": "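Read-out: fluorescent reporter-mRNA fragments resolved by capillary electrophoresis after RT-PCR, 24 h post-dose in transiently transfected HepG2. Endogenous transcription-factor activity reported via cis-element-regulated reporter units; gain or loss fitted relative to DMSO.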", "values": [
      {"smiles": "CC1(C)S[C@@H]2[C@H](NC(=O)[C@H](N)c3ccccc3)C(=O)N2[C@H]1C(=O)O", "outcome": "inactive"},
      {"smiles": "CCC(C)(CCC(C)C)C(=O)O", "note": "(configuration not stated)", "outcome": "inactive"},
      {"smiles": "CCCc1c(OCCCCc2nn[nH]n2)ccc(C(C)=O)c1O", "outcome": "inactive"},
      {"smiles": "Clc1ccccn1", "outcome": "inactive"},
      {"smiles": "c1cc(N(CC2CO2)CC2CO2)ccc1Cc1ccc(N(CC2CO2)CC2CO2)cc1", "note": "(configuration not stated)", "AC50": "18.4 µM (active)"},
      {"smiles": "CCCCCCOC(=O)CCCCCCCC(=O)OCCCCCC", "outcome": "inactive"},
      {"smiles": "O=C(O)Cc1c[nH]c2ccccc12", "outcome": "inactive"},
      {"smiles": "CCCCCCCCCCC1CO1", "note": "(configuration not stated)", "outcome": "inactive"},
      {"smiles": "NCc1ccccc1", "outcome": "inactive"},
      {"smiles": "CCCCn1cc[n+](C)c1", "outcome": "inactive"},
      {"smiles": "CC(C)CC(=O)O", "outcome": "inactive"},
      {"smiles": "C[Si](C)(C)O[Si](C)(C)O[Si](C)(C)C", "outcome": "inactive"},
      {"smiles": "CC(C)n1c(/C=C/[C@@H](O)C[C@@H](O)CC(=O)O)c(-c2ccc(F)cc2)c2ccccc21", "outcome": "inactive"},
      {"smiles": "CC1=C(CC=O)C(C)(C)CCC1", "outcome": "inactive"},
      {"smiles": "CC(O)(P(=O)(O)O)P(=O)(O)O", "outcome": "inactive"},
      {"smiles": "Cc1cccnc1", "outcome": "inactive"},
      {"smiles": "Cc1ccccc1S(N)(=O)=O", "outcome": "inactive"},
      {"smiles": "C=C(C)C(=O)OCC1CCCO1", "note": "(configuration not stated)", "outcome": "inactive"},
      {"smiles": "OCCOCCOCCOCCOCCO", "outcome": "inactive"},
      {"smiles": "C1=CCC=C1", "outcome": "inactive"},
      {"smiles": "CC(C)CC(=O)CC(C)CC(C)C", "note": "(configuration not stated)", "outcome": "inactive"},
      {"smiles": "CCCOCCC", "outcome": "inactive"},
      {"smiles": "CN(C)CCC(c1ccc(Cl)cc1)c1ccccn1", "note": "(configuration not stated)", "outcome": "inactive"},
      {"smiles": "CC/C=C\\CC1=C(C)CCC1=O", "outcome": "inactive"},
      {"smiles": "C[C@H]1C[C@H]2[C@@H]3CCC4=CC(=O)C=C[C@]4(C)[C@@]3(F)[C@@H](O)C[C@]2(C)[C@@]1(O)C(=O)CO", "AC50": "100 µM (active)"},
      {"smiles": "COC(OC)C(C)c1ccccc1", "note": "(configuration not stated)", "outcome": "inactive"},
      {"smiles": "F[B-](F)(F)F", "outcome": "inactive"},
      {"smiles": "COCCCN", "outcome": "inactive"},
      {"smiles": "CC1=CCCC(C)(C)C12CCC(C)O2", "note": "(configuration not stated)", "outcome": "inactive"},
      {"smiles": "OCCN(CCO)c1cccc(Cl)c1", "outcome": "inactive"}
    ]}
  ]
}
